According to PubChem BioAssay (Tox21):
Several values for one entry are separate records, joined by “and”; a condition that tells them apart may be missing. Identical values can stand only once. Inconclusive results are not listed. A structure can be active in one record and inactive in another. Activity calls are given as the source filed them. Unless noted, calls come from the whole dose curve; as a rule, active = well fitted curve in the direction sought with a large enough effect in the repeat runs; inconclusive = weak or mixed curves; inactive = no such curve, though single readings can be large; an effect the other way counts as inactive or inconclusive.

Tests used:
[1] = qHTS assay to identify aromatase inhibitors - cell viability counter screen (AID 743084);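 note: cells stimulated with testosterone during compound exposure; nearly all actives have a fitted effect of over 55% in size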; note: potency is the fitted concentration of half-maximal effect
[2] = target: Aryl hydrocarbon receptor (Homo sapiens) (UniProt P35869); assay: qHTS assay to identify small molecule that activate the aryl hydrocarbon receptor (AhR) signaling pathway (AID 743085); note: nearly all actives have a fitted effect of over 15% in size; note: potency is the fitted concentration of half-maximal effect;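 for activation: HG2L7.5c1 human HepG2 liver cells with stably integrated DRE-driven firefly reporter; series mostly up to about 70 µM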
Method in brief: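 AhR agonist activity is inferred from enhanced light output of a DRE-controlled firefly luciferase reporter in HepG2 cells, measured with ONE-Glo following 24 h treatment at 37C.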

[3] = target: Peroxisome proliferator-activated receptor gamma (Homo sapiens) (UniProt P37231); assay: qHTS assay to identify small molecule agonists of the peroxisome proliferator-activated receptor gamma (PPARg) signaling pathway (AID 743094; active = well fitted activation curve with a large enough effect in the signal ratio in the repeat runs, not every such curve was filed as active; the % refers to the signal ratio)
Method in brief: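 HEK293H PPARg-bla cells, 5 h settle at 37C/5% CO2; compound (DMSO) 17 h, 37C; B/G FRET substrate 1 h RT; fluorescence intensity read-out. qHTS format.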

[4] = target: Peroxisome proliferator-activated receptor gamma (Homo sapiens) (UniProt P37231); assay: qHTS assay to identify small molecule antagonists of the peroxisome proliferator-activated receptor gamma (PPARg) signaling pathway (AID 743191; calls by dose curve; note: series mostly up to about 63 µM; nearly all actives have a fitted effect of over 30% in size)
Method in brief: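 Beta-lactamase reporter under UAS control in HEK293H PPARg-bla cells; compound treatment 17 h at 37C. Read-out: fluorescence intensity after 1 h room-temperature incubation with LiveBLAzer B/G FRET substrate.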

[5] = qHTS assay to identify small molecule antagonists of the peroxisome proliferator-activated receptor gamma (PPARg) signaling pathway - cell viability counter screen (AID 743194); note: nearly all actives have a fitted effect of over 55% in size; note: potency is the fitted concentration of half-maximal effect
Method in brief: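 Viability was measured as CellTiter-Glo luminescence in GeneBLAzer PPARg UAS-bla HEK293H cells. These cells had been exposed 17 h at 37 C to compounds together with rosiglitazone at 50 nM final, with the beta-lactamase readout taken in the same wells.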

[6] = qHTS assay for small molecule agonists of the antioxidant response element (ARE) signaling pathway (AID 743202; active = well fitted activation curve with a large enough effect in the signal ratio in the repeat runs, not every such curve was filed as active; the % refers to the signal ratio; note: potency is the fitted concentration of half-maximal effect)
Method in brief: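 Beta-lactamase reporter activity, read as fluorescence intensity, reflects ARE/Nrf2 pathway induction in HepG2 cells after 16 h compound exposure at 37 C; substrate loading was 2 h at room temperature.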

[7] = qHTS assay for small molecule agonists of the antioxidant response element (ARE) signaling pathway - cell viability counter screen (AID 743203; calls by dose curve; note: nearly all actives have a fitted effect of over 55% in size; note: potency is the fitted concentration of half-maximal effect)
Method in brief: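 Luminescence read-out (CellTiter-Glo, 30 min at room temperature) measured cell viability in the same wells as the ARE beta-lactamase reporter. HepG2 ARE-bla cells were treated with compounds for 16 hrs at 37C/5% CO2.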

[8] = qHTS assay for small molecule activators of the heat shock response signaling pathway - cell viability counter screen (AID 743209); note: nearly all actives have a fitted effect of over 50% in size
Method in brief: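 HSE-bla HeLa; 1500 cells/well; overnight 37 C, 5% CO2; compound 5 h 37 C; LiveBLAzer B/G substrate 2.5 h RT; CellTiter-Glo 30 min RT; luminescence.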

[9] = qHTS assay for small molecule activators of the heat shock response signaling pathway (AID 743210; active = well fitted activation curve with a large enough effect in the signal ratio in the repeat runs, with a control signal flat, not every such curve was filed as active; the % refers to the signal ratio;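 note: HeLa cells with beta-lactamase reporter driven by heat shock elements; series mostly up to about 63 µM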)
Method in brief: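 Fluorescence from a cleaved B/G FRET substrate (2.5 h, room temp) reports HSE-driven beta-lactamase in HeLa cells treated 5 h at 37 C with DMSO-dissolved compounds.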

[10] = qHTS assay to identify small molecule agonists of the peroxisome proliferator-activated receptor delta (PPARd) signaling pathway - cell viability counter screen (AID 743211); note: nearly all actives have a fitted effect of over 55% in size; note: potency is the fitted concentration of half-maximal effect
Method in brief: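 qHTS cell viability: PPARd-bla HEK293H; 17 h cpd, 37C; CellTiter-Glo, luminescence at 30 min RT.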

[11] = target: Peroxisome proliferator-activated receptor delta (Homo sapiens) (UniProt Q03181); assay: qHTS assay to identify small molecule agonists of the peroxisome proliferator-activated receptor delta (PPARd) signaling pathway (AID 743212; calls by dose curve)
Method in brief: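 Steps: seed PPARd-bla HEK293H cells; incubate 5 h, 37 C, 5% CO2; add compounds in DMSO; incubate, 37 C; add LiveBLAzer B/G FRET substrate; hold 2 h at room temperature; measure fluorescence.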

[12] = qHTS assay to identify small molecule antagonists of the peroxisome proliferator-activated receptor delta (PPARd) signaling pathway - cell viability counter screen (AID 743213); note: nearly all actives have a fitted effect of over 50% in size; note: potency is the fitted concentration of half-maximal effect
Method in brief: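 PPARd-bla HEK293H cells (3000/well) got compound plus 300 nM L165041 agonist for 17 h at 37 C. Viability in the same wells came from CellTiter-Glo luminescence after 30 min at room temperature.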

[13] = target: Peroxisome proliferator-activated receptor delta (Homo sapiens) (UniProt Q03181); assay: qHTS assay to identify small molecule antagonists of the peroxisome proliferator-activated receptor delta (PPARd) signaling pathway (AID 743215; active = well fitted inhibition curve with a large enough effect in the signal ratio in the repeat runs, not every such curve was filed as active; the % refers to the signal ratio;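 note: cells stimulated with agonist L165041 at 300 nM final during compound exposure; series mostly up to about 62 µM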)
Method in brief: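 HEK293H GeneBLAzer PPARd UAS-bla reporter cells; cpd + L165041 300 nM final, 17 h 37 C; LiveBLAzer B/G FRET substrate 2 h RT; fluorescence intensity read-out. Antagonist mode.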

[14] = qHTS assay to identify small molecule agonists of the farnesoid-X-receptor (FXR) signaling pathway - cell viability counter screen (AID 743218); note: nearly all actives have a fitted effect of over 45% in size; note: potency is the fitted concentration of half-maximal effect
Method in brief: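 Luminescence from CellTiter-Glo, read after 30 min at RT, reports viability of GeneBLAzer FXR-UAS-bla HEK 293T cells treated 16 h with compounds in the wells used for the beta-lactamase reporter.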

[15] = qHTS assay to identify small molecule antagonists of the farnesoid-X-receptor (FXR) signaling pathway - cell viability counter screen (AID 743221; active = well fitted cell-killing curve with a large enough effect in the repeat runs, not every such curve was filed as active; note: nearly all actives have a fitted effect of over 50% in size; note: potency is the fitted concentration of half-maximal effect)
Method in brief: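 After a 5 h settling period, FXR-bla HEK 293T cells receive compound and chenodeoxycholic acid (50 uM final) and incubate 16 h at 37 C; CellTiter-Glo luminescence, read after 30 min at room temperature, reports cell viability.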

[16] = target: Vitamin D3 receptor (Homo sapiens) (UniProt P11473); assay: qHTS assay to identify small molecule agonists of the vitamin D receptor (VDR) signaling pathway (AID 743222; calls by dose curve)
Method in brief: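 Beta-lactamase reporter readout (LiveBLAzer B/G FRET, 2 h RT) in VDR-bla cells after 16 h compound treatment at 37C, 5% CO2; cells pre-incubated 4 h before pin transfer of DMSO solutions.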

[17] = target: Vitamin D3 receptor (Homo sapiens) (UniProt P11473); assay: qHTS assay to identify small molecule antagonists of the vitamin D receptor (VDR) signaling pathway (AID 743223; active = well fitted inhibition curve with a large enough effect in the signal ratio in the repeat runs, not every such curve was filed as active; the % refers to the signal ratio)
Method in brief: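 Reporter line VDR-bla; stimulus 1alpha,25-(OH)2 vitamin D3, 3 nM final; compound co-addition, 16 h 37C/5% CO2; LiveBLAzer B/G substrate 2 h RT; fluorescence intensity.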

[18] = target: Bile acid receptor (Homo sapiens) (UniProt Q96RI1); assay: qHTS assay to identify small molecule antagonists of the farnesoid-X-receptor (FXR) signaling pathway (AID 743217; active = well fitted inhibition curve with a large enough effect in the signal ratio in the repeat runs, not every such curve was filed as active; the % refers to the signal ratio; note: potency is the fitted concentration of half-maximal effect)
Method in brief: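 Read-out: beta-lactamase FRET fluorescence (LiveBLAzer B/G substrate, 2 h, room temperature) in GeneBLAzer FXR-UAS-bla HEK 293T cells. Compounds were co-dosed with 50 uM chenodeoxycholic acid (final) and incubated 16 h at 37 °C.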

[19] = target: Bile acid receptor (Homo sapiens) (UniProt Q96RI1); assay: qHTS assay to identify small molecule agonists of the farnesoid-X-receptor (FXR) signaling pathway (AID 743220; active = well fitted activation curve with a large enough effect in the signal ratio in the repeat runs, not every such curve was filed as active; the % refers to the signal ratio)
Method in brief: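 FXR-UAS-bla HEK 293T cells carrying a UAS-driven beta-lactamase reporter were plated for 5 h at 37C/5% CO2, then exposed to DMSO-dissolved Tox21 10K compounds for 16 h at 37C. A LiveBLAzer B/G FRET substrate was loaded for 2 h at room temperature before fluorescence reading.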

[20] = qHTS assay to identify small molecule that activate the aryl hydrocarbon receptor (AhR) signaling pathway - cell viability counter screen (AID 743086); note: nearly all actives have a fitted effect of over 45% in size; note: potency is the fitted concentration of half-maximal effect
Method in brief: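 Cytotoxicity counter screen: CellTiter-Fluor signal (30 min, 37 C) in 4000 HepG2 cells/well carrying the DRE-luciferase reporter, following 24 h compound exposure at 37 C.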

Measured: Potency

Chain of Peroxisome proliferator-activated receptor delta (Homo sapiens) (Q03181 whole entry, looked up): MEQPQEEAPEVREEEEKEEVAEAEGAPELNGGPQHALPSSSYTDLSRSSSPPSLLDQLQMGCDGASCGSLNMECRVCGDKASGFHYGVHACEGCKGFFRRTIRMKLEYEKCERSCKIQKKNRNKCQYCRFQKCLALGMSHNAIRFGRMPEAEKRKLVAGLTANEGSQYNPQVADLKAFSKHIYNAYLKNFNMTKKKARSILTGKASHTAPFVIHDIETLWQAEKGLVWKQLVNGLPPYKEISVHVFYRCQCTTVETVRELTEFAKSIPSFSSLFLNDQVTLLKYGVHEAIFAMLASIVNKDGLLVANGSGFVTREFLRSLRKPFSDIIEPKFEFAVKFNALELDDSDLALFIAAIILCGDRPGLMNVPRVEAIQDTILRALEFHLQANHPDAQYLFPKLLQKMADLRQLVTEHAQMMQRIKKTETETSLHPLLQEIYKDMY
Chain of Vitamin D3 receptor (Homo sapiens) (P11473 whole entry, looked up): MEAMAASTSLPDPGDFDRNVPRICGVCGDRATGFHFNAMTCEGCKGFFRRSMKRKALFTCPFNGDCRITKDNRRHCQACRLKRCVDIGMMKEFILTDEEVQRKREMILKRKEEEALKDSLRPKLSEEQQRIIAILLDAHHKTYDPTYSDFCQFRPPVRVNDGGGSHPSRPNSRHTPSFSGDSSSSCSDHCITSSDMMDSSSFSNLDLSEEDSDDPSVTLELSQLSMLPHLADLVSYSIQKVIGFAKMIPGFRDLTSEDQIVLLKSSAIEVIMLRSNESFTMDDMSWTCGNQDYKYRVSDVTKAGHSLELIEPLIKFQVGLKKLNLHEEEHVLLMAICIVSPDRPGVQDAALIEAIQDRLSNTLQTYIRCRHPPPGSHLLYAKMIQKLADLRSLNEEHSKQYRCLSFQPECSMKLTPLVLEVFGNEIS
Chain of Peroxisome proliferator-activated receptor gamma (Homo sapiens) (P37231 whole entry, looked up): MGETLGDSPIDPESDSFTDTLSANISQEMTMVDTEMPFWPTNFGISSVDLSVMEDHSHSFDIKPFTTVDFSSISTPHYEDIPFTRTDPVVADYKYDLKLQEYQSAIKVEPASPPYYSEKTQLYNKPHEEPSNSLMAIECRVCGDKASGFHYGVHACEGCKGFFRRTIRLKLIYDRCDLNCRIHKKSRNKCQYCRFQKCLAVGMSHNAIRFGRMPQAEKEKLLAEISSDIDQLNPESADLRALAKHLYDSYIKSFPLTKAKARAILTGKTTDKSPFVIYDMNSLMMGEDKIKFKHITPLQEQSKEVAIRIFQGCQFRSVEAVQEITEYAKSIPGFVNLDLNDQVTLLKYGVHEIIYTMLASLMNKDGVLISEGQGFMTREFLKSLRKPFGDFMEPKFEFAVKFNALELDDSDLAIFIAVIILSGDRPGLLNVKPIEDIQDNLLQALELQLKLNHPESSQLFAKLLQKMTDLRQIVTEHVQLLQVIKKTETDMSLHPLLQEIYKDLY
Chain of Aryl hydrocarbon receptor (Homo sapiens) (P35869 whole entry, looked up): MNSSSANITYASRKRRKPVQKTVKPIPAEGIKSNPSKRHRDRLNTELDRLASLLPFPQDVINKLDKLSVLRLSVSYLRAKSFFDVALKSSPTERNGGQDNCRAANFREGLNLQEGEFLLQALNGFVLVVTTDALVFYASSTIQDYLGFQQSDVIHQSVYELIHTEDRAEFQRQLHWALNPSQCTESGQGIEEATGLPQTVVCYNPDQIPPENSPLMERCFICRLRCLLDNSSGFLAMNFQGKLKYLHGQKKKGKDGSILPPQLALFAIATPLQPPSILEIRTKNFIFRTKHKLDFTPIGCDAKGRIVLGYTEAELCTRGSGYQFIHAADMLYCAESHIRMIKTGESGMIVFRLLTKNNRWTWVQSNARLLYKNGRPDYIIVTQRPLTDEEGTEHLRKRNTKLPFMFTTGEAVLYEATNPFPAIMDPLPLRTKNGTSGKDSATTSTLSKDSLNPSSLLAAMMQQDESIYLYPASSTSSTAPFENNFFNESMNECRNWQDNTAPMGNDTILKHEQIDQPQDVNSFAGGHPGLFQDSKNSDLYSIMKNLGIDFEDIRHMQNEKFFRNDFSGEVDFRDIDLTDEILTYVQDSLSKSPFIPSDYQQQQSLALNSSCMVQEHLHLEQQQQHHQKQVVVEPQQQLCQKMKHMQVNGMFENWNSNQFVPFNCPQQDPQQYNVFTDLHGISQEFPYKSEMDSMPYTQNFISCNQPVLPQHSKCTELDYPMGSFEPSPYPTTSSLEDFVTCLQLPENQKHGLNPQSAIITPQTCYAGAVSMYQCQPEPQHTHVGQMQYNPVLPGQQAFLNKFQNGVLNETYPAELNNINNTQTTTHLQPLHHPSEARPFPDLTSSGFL
Chain of Bile acid receptor (Homo sapiens) (Q96RI1 whole entry, looked up): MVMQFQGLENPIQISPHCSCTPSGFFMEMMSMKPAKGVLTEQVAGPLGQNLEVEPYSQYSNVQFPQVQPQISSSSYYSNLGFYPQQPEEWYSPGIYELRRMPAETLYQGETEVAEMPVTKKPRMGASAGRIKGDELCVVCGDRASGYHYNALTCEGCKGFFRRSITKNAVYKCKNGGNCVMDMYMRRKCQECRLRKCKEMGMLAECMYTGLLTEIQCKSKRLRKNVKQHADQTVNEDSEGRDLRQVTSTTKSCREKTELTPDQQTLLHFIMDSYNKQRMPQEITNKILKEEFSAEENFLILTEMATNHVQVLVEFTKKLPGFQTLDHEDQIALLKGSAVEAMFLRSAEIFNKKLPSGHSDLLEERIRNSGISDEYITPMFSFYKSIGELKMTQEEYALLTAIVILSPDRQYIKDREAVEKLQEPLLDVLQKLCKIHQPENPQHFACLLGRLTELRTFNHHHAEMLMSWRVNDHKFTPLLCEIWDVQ

COC(=O)CC(=O)OC
not listed: [18] | [19] | [20]
inactive: all other assays above

Cc1ccc(C)c(O)c1
not listed: [9] | [15] | [20]
inactive: all other assays above

C[C@]12C=CC(=O)C=C1CC[C@H]1[C@@H]3C[C@@H](O)[C@](O)(C(=O)CO)[C@@]3(C)C[C@H](O)[C@@]12F
not listed: [4] | [18] | [19] | [20]
inactive: all other assays above

Nc1ccc2c(c1)C(=O)c1ccccc1C2=O
inactive: [3] | [4] | [5] | [7] | [8] | [10] | [11] | [12] | [13] | [14]
60 µM (active) and inactive: [1]
active: [2] 4.77 µM and 3.06 µM

CC(=O)OC(C)C
not listed: [4] | [15] | [20]
inactive: all other assays above

C=CC(C)(O)CCC=C(C)C (configuration not stated)
not listed: [11] | [13] | [15] | [20]
inactive: all other assays above

CCCCCCOCCOCCO
not listed: [3] | [4] | [9] | [11] | [13] | [16] | [17]
inactive: all other assays above

CN(C)CCCN1c2ccccc2Sc2ccc(Cl)cc21
inactive: [2] | [8] | [19]
active: [1] 68.6 µM | [20] 30.6 µM | [5] 38.9 µM and 26.6 µM | [7] 24.3 µM and 29.8 µM | [10] 11 µM and 23.7 µM | [12] 13.8 µM and 18.8 µM | [18] 49 µM and 26.6 µM | [14] 21.9 µM and 26.6 µM | [15] 43.6 µM and 26.6 µM

O=Cc1ccccc1C=O
12.2 µM (active) and inactive: [7]
24.5 µM (active) and inactive: [12]
active: [1] 17.2 µM
not listed: [3] | [5] | [16] | [17] | [18] | [19]
inactive: all other assays above

COC(=O)c1ccc(C)cc1
not listed: [3] | [4] | [15]
inactive: all other assays above

CC(=O)O[C@]1(C(C)=O)CC[C@H]2[C@@H]3C=C(C)C4=CC(=O)CC[C@]4(C)[C@H]3CC[C@@]21C
active: [6] 19.3 µM and 11.9 µM
not listed: [4] | [9] | [11] | [13] | [16] | [18] | [19]
inactive: all other assays above

C=CCCCCCCCCCC
not listed: [9] | [16] | [17] | [18] | [19] | [20]
inactive: all other assays above

Nc1ccc(O)c(N)c1
inactive and 1.37 µM (active): [2]
inactive: [3] | [6] | [7] | [8] | [10] | [12] | [14] | [16] | [17]
active: [1] 54.1 µM | [20] 43.3 µM | [5] 43.6 µM

CC(C)[C@@H]1CC[C@@H](C)CC1=O
inactive: [1] | [2] | [20] | [3] | [5] | [6] | [7] | [8] | [10] | [12] | [14]

CC(C)=CCO
not listed: [4] | [6] | [13] | [18] | [19]
inactive: all other assays above

O=S1(=O)CCCO1
not listed: [4] | [9] | [13] | [15] | [18] | [19]
inactive: all other assays above

O=C(O)c1ccc(O)cc1
not listed: [4] | [6] | [15] | [16] | [17]
inactive: all other assays above

CCc1cccc2c3c([nH]c12)C(CC)(CC(=O)O)OCC3 (configuration not stated)
not listed: [4] | [9] | [11] | [13]
inactive: all other assays above
